This note sets out measurements from PubChem BioAssay (NCI).

Test systems include T-47D breast; BT-549 breast; MDA-MB-435 melanoma; SW-620 colon; MCF7 breast; HCT-116 colon; HCC-2998 colon; KM12 colon.
Common to all, as to assay: NCI-60 one-dose screen, 48 h (100 = growth as untreated, 0 = no growth, -100 = all killed)
Common to all, as to settings: 10 µM unless noted

SMILES strings stand for the structures. “And” between values parts separate entries of the source, which are not always exact repeats. Equal values may be shown once. This is part of a sample that, as a whole, favours compounds with a hit. Of some 83,000 tested, about 20% had one in any assay.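 In brief: 96-well plates, 48 h treatment, single concentration, percent growth endpoint.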 Values without a mark were called inactive. The source made the active and inactive calls. The calls were made as follows: active = growth percent below 10; inactive = the rest.

On to `Nc1[nH]nc(Nc2ccccc2)c1-c1nc2ccccc2s1`, for which the growth with T-47D breast is 2.9% (active); with BT-549 breast it was 38.1%; with MDA-MB-435 melanoma it was 22.8%; in the experiment with SW-620 colon, 15.5%; in the experiment with MCF7 breast, 12.4%; with HCT-116 colon it was 3.73% (active). The values for the growth with HCC-2998 colon and in the experiment on KM12 colon were 18.3% and 15.6%, respectively.

As to `COc1ccc2c(c1)c(C(=O)c1nc(-c3cn(C)c4ccccc34)no1)cn2C`, the growth is 77.5% with T-47D breast; 98% in the experiment on BT-549 breast; 76.7% in the experiment with MDA-MB-435 melanoma; 87% with SW-620 colon; 24% in the experiment on MCF7 breast; 99.5% with HCT-116 colon. Further, the figures for the growth with HCC-2998 colon and with KM12 colon were 95.3% and 81%, respectively.

As for `COc1ccc2c(O)c(/C=C3\N=Nc4nc(C)ccc43)oc2c1CC1CCNCC1`, the growth is 89.5% with T-47D breast; 60.4% in the experiment on BT-549 breast; 42.7% with MDA-MB-435 melanoma; 38.9% in the experiment on SW-620 colon; 67.3% with MCF7 breast; 35.3% in the experiment with HCT-116 colon. The growth with HCC-2998 colon is 78.1%; in the experiment on KM12 colon, 38.2%.

As to `C[C@@H]1O[C@@H](O[C@H]2[C@@H](OC(=O)[C@]34CCC(C)(C)C[C@H]3C3=CC[C@@H]5[C@@]6(C)C[C@H](O)[C@H](O[C@@H]7O[C@H](CO)[C@@H](O)[C@H](O)[C@H]7O)[C@@](C)(CO)[C@@H]6CC[C@@]5(C)[C@]3(C)C[C@H]4O)OC[C@@H](O)[C@@H]2O)[C@H](O)[C@H](O[C@@H]2OC[C@@H](O)[C@H](O[C@@H]3OC[C@](O)(CO)[C@H]3O[C@@H]3OC[C@@H](O)[C@H](O)[C@H]3O)[C@H]2O)[C@H]1O[C@@H]1OC[C@](O)(CO)[C@H]1O`, the growth is 49.8% in the experiment on T-47D breast; 74.4% in the experiment on BT-549 breast; 52.1% with MDA-MB-435 melanoma; 75.4% with SW-620 colon; 68.9% in the experiment with MCF7 breast; 46.3% with HCT-116 colon. Further, the growth with HCC-2998 colon is -1.75% (active); in the experiment on KM12 colon, 66.5%.

In the case of `C[C@]12CCc3c(ccc4cc(O)ccc34)[C@@H]1C[C@H](O)[C@@H]2O`, the growth is 98.8% in the experiment on T-47D breast; 94.7% with BT-549 breast; 99% with MDA-MB-435 melanoma; 96.4% in the experiment on SW-620 colon; 132% with MCF7 breast; 104% in the experiment with HCT-116 colon. Besides, the growth with HCC-2998 colon was 109%; in the experiment with KM12 colon, 108%.

For `NS(=O)(=O)c1ccc(C(=O)N=Nc2c(O)[nH]c3c(F)cccc23)cc1`, the growth is 97% in the experiment on T-47D breast; 99.7% in the experiment on BT-549 breast; 107% with MDA-MB-435 melanoma; 100% in the experiment on SW-620 colon; 96.4% with MCF7 breast; 103% in the experiment with HCT-116 colon. Further, the figures for the growth with HCC-2998 colon and in the experiment on KM12 colon were 106% and 107%, respectively.

With `CCOC(=O)c1nc2c3ccccc3cnn2c1C(=O)c1ccc(OC)cc1`, the growth in the experiment with T-47D breast is 85.9%; in the experiment on BT-549 breast it was 98.2%; in the experiment on MDA-MB-435 melanoma, 107%; in the experiment with SW-620 colon it was 99.2%; in the experiment with MCF7 breast, 80.8%; in the experiment on HCT-116 colon, 92%. In addition, the growth in the experiment on HCC-2998 colon is 99.2%; in the experiment on KM12 colon, 102%.

Take `O/N=C(/c1ccccc1)c1ccc2c3c(cccc13)CC2`: the growth in the experiment on T-47D breast was 85.9% and 93.8%; in the experiment on BT-549 breast it was 84.6% and 106%; in the experiment on MDA-MB-435 melanoma it was 47.3% and 37.8%; with SW-620 colon, 91.2% and 84%; with MCF7 breast it was 85.8% and 82.6%; with HCT-116 colon, 83.7% and 92.1%. For the same compound, the growth was 101% and 97.8% in the experiment with HCC-2998 colon; 86.4% and 78.4% with KM12 colon.

For `CCCCSc1ccc2nc(-c3ccc(OCCCN=C(N)N)cc3)cn2c1`, the growth is 90.7% in the experiment with T-47D breast; 54.2% in the experiment with BT-549 breast; 47.6% with MDA-MB-435 melanoma; 83.5% in the experiment with SW-620 colon; 47% in the experiment on MCF7 breast; 42.2% with HCT-116 colon. For the same compound, the values for the growth in the experiment with HCC-2998 colon and with KM12 colon were 59.2% and 34.3%, respectively.

With `Cc1n(Cc2ccc3ccccc3c2)c(Cl)c(Cl)[n+]1Cc1ccc2ccccc2c1`, the growth is 10.3% with T-47D breast; 26.8% in the experiment with BT-549 breast; -2.29% (active) with MDA-MB-435 melanoma; 40.5% in the experiment with SW-620 colon; 21.4% with MCF7 breast; 18.2% in the experiment on HCT-116 colon. For the same compound, the figures for the growth in the experiment on HCC-2998 colon and with KM12 colon were 17.3% and 0.454% (active), respectively.

Consider `CC(=O)c1c(C)nc(SCC(=O)Nc2ccc(Cl)cc2)n1-c1ccc(Cl)cc1`, for which the growth in the experiment on T-47D breast was 72.1%; in the experiment on BT-549 breast, 92.1%; in the experiment on MDA-MB-435 melanoma it was 89.6%; in the experiment on SW-620 colon, 87.6%; in the experiment on MCF7 breast, 82.9%; in the experiment with HCT-116 colon, 67.7%. Moreover, the growth was 102% in the experiment with HCC-2998 colon and 98.5% with KM12 colon.

As to `COc1cccc(C2C(C#N)=C(N)Oc3cc(OCCCCCC[P+](c4ccccc4)(c4ccccc4)c4ccccc4)ccc32)c1` (configuration not stated), the growth in the experiment on T-47D breast is -32.9% (active); in the experiment with BT-549 breast, -54.3% (active); in the experiment with MDA-MB-435 melanoma it was -77.6% (active); in the experiment on SW-620 colon, -31.7% (active); in the experiment with MCF7 breast it was -39.2% (active); in the experiment on HCT-116 colon, -81% (active). The growth with HCC-2998 colon was -68.6% (active); with KM12 colon, -77% (active).

As for `CN(C)CCN1C(=O)c2c(c3c4ccccc4n4c3c3c2c2ccccc2n3C2CC(O)C(O)C4(C)O2)C1=O` (configuration not stated), the growth in the experiment on T-47D breast is 30.1%; in the experiment with BT-549 breast, 62.9%; with MDA-MB-435 melanoma, 32.1%; in the experiment with SW-620 colon it was 18.5%; with MCF7 breast, 6.41% (active); with HCT-116 colon it was 22.4%. The figures for the growth in the experiment on HCC-2998 colon and in the experiment on KM12 colon were 26.4% and 34.2%, respectively.

Take `CCOC(=O)c1c(-c2ccc(C)cc2)c(C#N)c(=O)n(-c2cccc(C(F)(F)F)c2)c1N`: the growth was 99.9% with T-47D breast; 113% in the experiment on BT-549 breast; 102% in the experiment on MDA-MB-435 melanoma; 101% in the experiment with SW-620 colon; 94% in the experiment with MCF7 breast; 103% with HCT-116 colon. Also, the growth is 107% in the experiment on HCC-2998 colon and 100% in the experiment with KM12 colon.
